# Experimental data taken from PubChem BioAssay AID1445 (SRMLSC, 2008).
# The whole screen tested about 220,000 compounds, of which about 910 (0.41%) were called active.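 Rule for the calls: active = primary inhibition above the hit cutoff, then over 50% inhibition at one or more dose response concentrations (cut at about 23% in these data, passing the limit was not always enough); inconclusive = conflicting primary data, or primary hits not chosen for dose response; inactive = low primary inhibition, or under 50% at every dose.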 The full list was thinned out, with actives kept by preference. Entries with a potency or affinity are not part of this list.
# Biological target: Aminopeptidase N (Plasmodium falciparum (isolate 3D7)) (UniProt O96935)
# Experiment: P. falciparum M1AAP inhibitors, biochemical, fluorogenic H-Leu-NHMec substrate, 1536-well (AID 1445);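 note: plate controls were DMSO full reaction for no effect and no enzyme background for full effect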
# Details: recombinant M1AAP, H-Leu-NHMec fluorogenic kinetic assay; at 30 µM, hits give high values unless noted
# Aminopeptidase N (Plasmodium falciparum (isolate 3D7)), sequence (O96935 whole entry, looked up): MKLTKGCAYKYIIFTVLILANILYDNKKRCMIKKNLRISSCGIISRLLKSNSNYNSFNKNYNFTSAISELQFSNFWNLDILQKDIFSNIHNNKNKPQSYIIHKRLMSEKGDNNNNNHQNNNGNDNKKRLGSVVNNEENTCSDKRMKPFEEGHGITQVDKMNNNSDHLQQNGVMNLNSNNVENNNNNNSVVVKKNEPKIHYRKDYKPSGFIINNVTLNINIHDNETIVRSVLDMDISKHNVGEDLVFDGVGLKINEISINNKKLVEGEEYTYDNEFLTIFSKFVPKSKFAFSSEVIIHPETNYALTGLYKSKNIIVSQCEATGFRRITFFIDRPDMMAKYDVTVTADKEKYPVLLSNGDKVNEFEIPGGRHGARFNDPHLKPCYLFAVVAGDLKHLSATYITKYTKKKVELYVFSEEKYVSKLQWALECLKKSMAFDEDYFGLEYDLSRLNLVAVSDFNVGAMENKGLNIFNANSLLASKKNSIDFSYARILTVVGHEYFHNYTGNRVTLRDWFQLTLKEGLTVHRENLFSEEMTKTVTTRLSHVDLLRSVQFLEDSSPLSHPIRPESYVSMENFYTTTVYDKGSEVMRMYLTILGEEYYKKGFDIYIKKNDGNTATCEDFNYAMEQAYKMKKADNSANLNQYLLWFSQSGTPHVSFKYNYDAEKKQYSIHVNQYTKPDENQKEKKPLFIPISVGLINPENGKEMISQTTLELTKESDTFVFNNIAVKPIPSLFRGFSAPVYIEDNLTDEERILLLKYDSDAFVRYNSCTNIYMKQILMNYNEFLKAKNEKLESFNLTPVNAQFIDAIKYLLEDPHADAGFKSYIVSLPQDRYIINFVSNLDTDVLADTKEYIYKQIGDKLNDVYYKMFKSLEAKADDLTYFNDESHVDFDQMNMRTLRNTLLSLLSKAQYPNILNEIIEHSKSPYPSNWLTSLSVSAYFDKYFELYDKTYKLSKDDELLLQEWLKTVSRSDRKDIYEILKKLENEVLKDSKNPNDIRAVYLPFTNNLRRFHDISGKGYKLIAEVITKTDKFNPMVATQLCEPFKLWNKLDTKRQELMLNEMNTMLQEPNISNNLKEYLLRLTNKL
row,Compound,inhibition
1,O=C(NCc1cccs1)C1CCCN(S(=O)(=O)c2ccc3c(c2)OCO3)C1 (configuration not stated),8.66% (inactive)
2,CC(C)c1nc(CNC(=O)CCc2nnc(-c3ccsc3)o2)cs1,-9.81% (inactive)
3,Cc1ccc(C(=O)Nc2c(-c3cccs3)c(=O)c3ccccc3n2C)cc1,5.78% (inactive)
4,Cc1c(Cl)cccc1NC(=S)NCCc1ccccn1,20.7% (inactive)
5,Cc1[nH]n(-c2cccc(Cl)c2)c(=O)c1-c1ccc(Cl)cc1,27.2% (active)
6,CC(=O)Nc1ccc(S(=O)(=O)Nc2nc3ccccc3nc2Nc2ccc(S(N)(=O)=O)cc2)cc1,19.6% (inactive)
7,O=C(c1cccs1)c1ccc(-c2cccs2)s1,15.2% (inactive)
8,CCOc1cc(/C=C2\SC(=O)N=C2N)ccc1O,22% (inactive)
9,O=[N+]([O-])c1ccc(S(=O)(=O)Nc2nc3ccccc3nc2Nc2ccccc2)cc1,2.42% (inactive)
10,CC(C)OCCCNC(=O)c1ccc2c(=O)n(Cc3ccc4c(c3)OCO4)c(=S)[nH]c2c1,-0.14% (inactive)
11,Cc1ccc(N2CC(C(=O)Nc3cccc(F)c3)CC2=O)cc1 (configuration not stated),2.83% (inactive)
12,Cn1c(SCC(=O)N2CCOCC2)nnc1-c1cccc(NC(=O)c2ccccc2F)c1,25.4% (active)
13,CCOC(=O)CC(NC(=O)c1ccc(C)cc1)c1ccc(OC)cc1 (configuration not stated),5.77% (inactive)
14,C=CCn1c(SCC(=O)NC23CC4CC(CC(C4)C2)C3)nc2cc(C(=O)O)ccc2c1=O,2.59% (inactive)
15,CCOC(=O)c1c(C)oc2ccc(OC(=O)N3CCOCC3)cc12,3.42% (inactive)
16,CC(C)CN(Cc1c(O)ccc2c3c(c(=O)oc12)CCC3)CC(C)C,34.7% (inactive)
17,CCN1C(=O)c2cccc3c(S(=O)(=O)Nc4ccccc4)ccc1c23,6.99% (inactive)
18,O=C(NCc1ccccc1)C12CC3CC(CC(C3)C1)C2,-3.07% (inactive)
19,Nc1ccc2nc(-c3ccccc3)sc2c1,33.2% (inactive)
20,CCCn1c2c(c(O)c(C(=O)Nc3ncccc3O)c1=O)CCCC2,25.1% (active)
21,COC(=O)c1c(-c2ccc3ccccc3c2)csc1NC(=O)Cc1ccc(OC)c(OC)c1,-5.43% (inactive)
22,O=C(Cn1cnc([N+](=O)[O-])n1)N/N=C/c1ccc(O)cc1O,2.52% (inactive)
23,C/C(=N\NC(=O)c1ccc(Br)cc1)C1C(=O)c2ccccc2C1=O,39.9% (inactive)
24,Cc1ccccc1NC(=O)N1CCc2ccccc2C1,1.94% (inactive)

row,Compound,inhibition
1,CC(C)(C)n1nnnc1C(c1cccs1)N1CCN(Cc2ccc3c(c2)OCO3)CC1 (configuration not stated),3.23% (inactive)
2,COc1c(O)cc2oc(-c3ccc(O)cc3)cc(=O)c2c1O,17.2% (inactive)
3,C=CCc1cccc(/C=N/NC(=O)c2ccccc2Br)c1O,-2.15% (inactive)
4,COc1ccc(NS(=O)(=O)c2ccc(C)cc2)c([N+](=O)[O-])c1,3.88% (inactive)
5,COc1ccc2cc3cc(C(=O)NC(C)C)oc3nc2c1,13.4% (inactive)
6,COc1cccc(Cn2nnc(C(=O)NCc3ccc(F)cc3)c2N)c1,-3.49% (inactive)
7,C=CCn1c(CCNC(=O)c2ccccc2F)nnc1SCC(=O)Nc1nc(C)cs1,-1.07% (inactive)
8,Cc1ccc(C(=O)Nc2ccccc2-c2ccccc2)o1,5.46% (inactive)
9,CC(=O)Nc1ccc(S(=O)(=O)Oc2cccc(/C=C3\SC(N)=NC3=O)c2)cc1,-0.74% (inactive)
10,C/C(Cl)=C\Cn1c(O)c(N=O)c2ccccc21,-2.4% (inactive)
11,N=C(N)N=Nc1c(O)[nH]c2ccc(Br)cc12,10.3% (inactive)
12,CCN(CC)Cc1c(O)ccc2c(-c3ccccc3)cc(=O)oc12,8.74% (inactive)
13,Cc1ccc(S(=O)(=O)Nc2nc3ccccc3nc2NCc2ccco2)cc1C,25.4% (active)
14,CCC1=NN2C(=N)/C(=C/c3cc(C)n(Cc4ccccc4)c3C)C(=O)N=C2S1,1.28% (inactive)
15,COc1ccc(-n2nnnc2SCC(=O)N2CCCC2)cc1OC,0.63% (inactive)
16,Cc1cccc(OCC(=O)Nc2cccc(-c3nnc(-c4ccccc4)o3)c2)c1C,24% (active)
17,CC(C)(C)NC(=O)Cn1c(-c2nonc2N)nc2ccccc21,8.2% (inactive)
18,O=C(Nc1ccccc1)Oc1ccccc1N1CCOCC1,2.65% (inactive)
19,CCOc1cc(/C=C2\N=C(SCC)SC2=O)cc([N+](=O)[O-])c1OC(C)=O,60.6% (active)
20,Cn1nc(C(C)(C)C)cc1NC(=O)Nc1ccc(F)cc1F,6.33% (inactive)
21,CS(=O)(=O)N(CC(=O)Nc1ccccc1Cl)c1ccc(Cl)cc1,4.49% (inactive)
22,CCC1CCCCN1C(=S)NC(=O)c1ccc([N+](=O)[O-])cc1 (configuration not stated),5.65% (inactive)
23,CN(C)CCNC(=O)CN1C(=O)COc2ccc(C(C)(C)C)cc21,0.77% (inactive)
